Measured values from PubChem BioAssay (NCI).
This is part of a sample that, as a whole, favours compounds with a hit. Of some 79,000 tested, about 15% had one in any assay. Active and inactive are the calls of the source. Cut-off read from the data, not from the text of the source: active = growth inhibition above about 70%; inactive = the rest.

Legend:
[1] = NCI Yeast Anticancer Drug Screen. Data for the wt1 strain (AID 149);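 note: 0% = growth of vehicle-treated wt1 cultures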; settings: S. cerevisiae wt1 strain (SPY 50644) growth inhibition, active compounds read high
Procedure, shortened: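 Compounds are added to wt1 yeast cultures. Growth is then measured. Inhibition is expressed relative to vehicle-treated controls.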

[2] = NCI Yeast Anticancer Drug Screen. Data for the rad50EPP+ strain (AID 151);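 note: 0% = growth of vehicle-treated control cultures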; settings: S. cerevisiae rad50 mutant strain, active compounds read high
Procedure, shortened: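 Vehicle-normalised growth inhibition; rad50EPP+ yeast strain, altered in DNA damage repair, compound-treated.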

[3] = NCI Yeast Anticancer Drug Screen. Data for the mgt1 strain (AID 153); settings: S. cerevisiae mgt1 mutant growth inhibition, active compounds read high
Procedure, shortened: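 Vehicle-normalized growth inhibition is determined in mgt1 yeast, a strain selected for a defined alteration in DNA repair or cell cycle control.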

[4] = NCI Yeast Anticancer Drug Screen. Data for the rad50 strain (AID 155);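 note: 0% = growth of vehicle-only cultures of the same strain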; settings: S. cerevisiae rad50 strain growth inhibition, active compounds read high
Procedure, shortened: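 Inhibition values express reduced yeast growth in compound-treated cultures relative to vehicle-treated controls.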

[5] = NCI Yeast Anticancer Drug Screen. Data for the mec2-1 strain (AID 157); settings: S. cerevisiae mec2-1 strain, active compounds read high
Procedure, shortened: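 Mutant yeast (mec2-1) grown with compound; growth inhibition relative to vehicle control reported.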

[6] = NCI Yeast Anticancer Drug Screen. Data for the rad14 strain (AID 159);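 note: 0% = growth of vehicle-treated control cultures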; settings: S. cerevisiae rad14 strain growth inhibition, active compounds read high
Procedure, shortened: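 A mutant yeast strain defective in DNA damage repair is treated with compound; inhibition of its growth is scored against untreated, vehicle-exposed cultures.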

[7] = NCI Yeast Anticancer Drug Screen. Data for the sgs1 mgt1 strain (AID 161);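 note: 0% = growth of cultures given vehicle only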; settings: S. cerevisiae sgs1 mgt1 strain, active compounds read high
Procedure, shortened: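 This yeast growth screen uses a strain with defined DNA-repair lesions; compound-treated growth is compared with vehicle-treated growth.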

[8] = NCI Yeast Anticancer Drug Screen. Data for the CLN2oe strain (AID 163);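 note: 0% = growth of vehicle-only control cultures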; settings: S. cerevisiae CLN2oe strain, active compounds read high
Procedure, shortened: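 Compounds are applied to yeast harbouring a defined cell-cycle control change; reduced growth compared with vehicle-treated controls gives the value.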

[9] = NCI Yeast Anticancer Drug Screen. Data for the cln2 rad14 strain (AID 165);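 note: 0% = growth equal to vehicle treated cultures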; settings: S. cerevisiae cln2 rad14 strain, active compounds read high
Procedure, shortened: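 Readout is yeast growth inhibition versus vehicle-treated controls, using a strain with cln2 and rad14 alterations exposed to compound.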

[10] = NCI Yeast Anticancer Drug Screen. Data for the bub3 strain (AID 167); settings: S. cerevisiae bub3 mutant strain, active compounds read high
Procedure, shortened: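 Steps: expose the mutant yeast strain to compound; grow alongside vehicle-treated cultures; measure growth; express inhibition against the vehicle cultures.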

[11] = NCI Yeast Anticancer Drug Screen. Data for the wt2 strain (AID 169);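 note: 0% = growth of vehicle-treated yeast cultures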; settings: S. cerevisiae wt2 strain growth inhibition, active compounds read high
Procedure, shortened: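 Against vehicle-treated controls, the growth of yeast exposed to each compound was compared, and the inhibition was recorded.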

[12] = NCI Yeast Anticancer Drug Screen. Data for the mlh1 strain (AID 171);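 note: 0% = growth of vehicle-treated control cultures of the same strain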; settings: S. cerevisiae mlh1 strain growth inhibition, active compounds read high
Procedure, shortened: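 Measured: yeast growth. Reference: vehicle-treated controls. Organism: strain with a defined alteration affecting DNA damage repair or cell cycle control, treated with compound.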

[13] = NCI Yeast Anticancer Drug Screen. Data for the sgs1 strain (AID 173);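 note: 0% = growth of vehicle-only control cultures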; settings: S. cerevisiae sgs1 mutant, active compounds read high
Procedure, shortened: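 Each compound was added to cultures of the altered yeast strain. Growth was recorded, and inhibition was derived by comparison with vehicle controls.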

[14] = NCI Yeast Anticancer Drug Screen. Data for the rad18 strain (AID 177); settings: S. cerevisiae rad18 mutant growth inhibition, active compounds read high
Procedure, shortened: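 Vehicle-treated cultures served as the baseline for scoring compound-induced growth inhibition in DNA-repair-mutant yeast.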

[15] = NCI Yeast Anticancer Drug Screen. Data for the rad52 strain (AID 147);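 note: 0% = growth of vehicle-treated control cultures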; settings: S. cerevisiae rad52 mutant growth inhibition, active compounds read high
Procedure, shortened: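 The repair-mutant yeast strain was incubated with compounds, then growth was read and inhibition derived relative to vehicle.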

[16] = NCI Yeast Anticancer Drug Screen. Data for the mlh1 rad18 strain (AID 175); settings: S. cerevisiae mlh1 rad18 strain growth inhibition, active compounds read high
Procedure, shortened: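 Genetically defined yeast (DNA repair-deficient) exposed to compounds; growth inhibition determined relative to vehicle.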

[17] = at 5.0 µM (retest, dose inferred, filed as 0.5)
[18] = at 50.0 µM (retest, dose inferred, filed as 5.0)

Measured: growth inhibition

NNC(=O)CCc1ccc2ccc3ccccc3c2c1
inactive: [1]; at 1.2 µM 1% | [1]; at 3.7 µM 3% | [1]; at 11.0 µM 3% | [1]; at 33.0 µM 3% | [1]; at 100.0 µM 18% | [2]; at 1.2 µM 2% | [2]; at 3.7 µM 4% | [2]; at 11.0 µM 15% | [2]; at 33.0 µM 34% | [2]; at 100.0 µM 58% | [3]; at 1.2 µM -2% | [3]; at 3.7 µM -3% | [3]; at 11.0 µM -5% | [3]; at 33.0 µM -4% | [3]; at 100.0 µM 23% | [4]; at 1.2 µM 0% | [4]; at 3.7 µM -4% | [4]; [17] -13% | [4]; at 11.0 µM 9% | [4]; at 33.0 µM 7% | [4]; [18] 7% | [4]; at 50.0 µM 28.1% | [4]; at 100.0 µM 58% | [5]; at 1.2 µM -1% | [5]; at 3.7 µM -1% | [5]; [17] -1% | [5]; at 11.0 µM 0% | [5]; at 33.0 µM 2% | [5]; [18] 2% | [5]; at 50.0 µM -10.2% | [5]; at 100.0 µM 50% | [6]; at 1.2 µM -4% | [6]; at 3.7 µM -2% | [6]; at 11.0 µM -3% | [6]; at 33.0 µM -4% | [6]; at 100.0 µM 40% | [7]; [17] -6% | [7]; [18] -14% | [7]; at 50.0 µM 20.1% | [8]; at 1.2 µM -10% | [8]; at 3.7 µM -15% | [8]; at 11.0 µM -17% | [8]; at 33.0 µM -3% | [8]; at 100.0 µM 60% | [9]; [17] -28% | [9]; [18] -15% | [9]; at 50.0 µM 24.6% | [10]; at 1.2 µM -8% | [10]; at 3.7 µM -4% | [10]; [17] -11% | [10]; at 11.0 µM -33% | [10]; at 33.0 µM 19% | [10]; [18] 54% | [10]; at 50.0 µM 37.2% | [10]; at 100.0 µM 58% | [11]; at 1.2 µM -1% | [11]; at 3.7 µM -1% | [11]; at 11.0 µM 2% | [11]; at 33.0 µM 6% | [11]; at 100.0 µM 32% | [12]; at 1.2 µM 6% | [12]; at 3.7 µM 3% | [12]; at 11.0 µM 5% | [12]; at 33.0 µM 9% | [12]; at 100.0 µM 48% | [13]; at 1.2 µM 6% | [13]; at 3.7 µM 8% | [13]; at 11.0 µM 17% | [13]; at 33.0 µM 22% | [13]; at 100.0 µM 52% | [14]; at 1.2 µM 17% | [14]; at 3.7 µM 15% | [14]; at 11.0 µM -8% | [14]; at 33.0 µM 38% | [14]; at 100.0 µM 66%

C[C@H](CCC(=O)NN)[C@H]1CC[C@H]2[C@@H]3CC[C@@H]4C[C@H](O)CC[C@]4(C)[C@H]3CC[C@]12C
active: [10]; [18] 73% | [10]; at 50.0 µM 89.2% | [16]; at 50.0 µM 92.2%
inactive: [15]; at 1.2 µM -2% | [15]; at 3.7 µM 0% | [15]; at 11.0 µM 0% | [15]; at 33.0 µM 6% | [15]; at 100.0 µM 10% | [2]; at 1.2 µM 0% | [2]; at 3.7 µM 4% | [2]; at 11.0 µM 4% | [2]; at 33.0 µM 6% | [2]; at 100.0 µM 18% | [3]; at 1.2 µM 0% | [3]; at 3.7 µM -1% | [3]; at 11.0 µM 1% | [3]; at 33.0 µM -1% | [3]; at 100.0 µM 2% | [4]; at 1.2 µM 1% | [4]; at 3.7 µM 1% | [4]; [17] 12% | [4]; at 11.0 µM 9% | [4]; at 33.0 µM -1% | [4]; [18] 45% | [4]; at 50.0 µM 60% | [4]; at 100.0 µM 5% | [5]; at 1.2 µM 3% | [5]; at 3.7 µM 3% | [5]; [17] 0% | [5]; at 11.0 µM 3% | [5]; at 33.0 µM 5% | [5]; [18] 7% | [5]; at 50.0 µM 40.2% | [5]; at 100.0 µM 17% | [7]; [17] 3% | [7]; [18] 51% | [7]; at 50.0 µM 35.3% | [9]; [17] -4% | [9]; [18] 54% | [9]; at 50.0 µM 54.4% | [10]; at 1.2 µM -3% | [10]; at 3.7 µM 1% | [10]; [17] -18% | [10]; at 11.0 µM 8% | [10]; at 33.0 µM 1% | [10]; at 100.0 µM -3% | [11]; at 1.2 µM -2% | [11]; at 3.7 µM -2% | [11]; at 11.0 µM -2% | [11]; at 33.0 µM -1% | [11]; at 100.0 µM 2% | [12]; at 1.2 µM 3% | [12]; at 3.7 µM 2% | [12]; at 11.0 µM 2% | [12]; at 33.0 µM -14% | [12]; at 100.0 µM 4% | [13]; at 1.2 µM 2% | [13]; at 3.7 µM 3% | [13]; at 11.0 µM 4% | [13]; at 33.0 µM 4% | [13]; at 100.0 µM 6% | [16]; [17] 21% | [16]; [18] 44% | [14]; at 1.2 µM -5% | [14]; at 3.7 µM -4% | [14]; at 11.0 µM 5% | [14]; at 33.0 µM 0% | [14]; at 100.0 µM 3%
